Rows were chosen to be rich in hits. Some 3.6% of all compounds tested hit in one or more screens of this group.
Pf apPOL inh – Pf-apPOL DNA polymerase inhibition. AID 1794808. Recombinant Pf-apPOL, molecular beacon fluorescence, 1.5 h. inhibition, % at 10 µM. 0.25% of 210,000 active
mHTT CaM bind – inhibitors of human mutant huntingtin-calmodulin interaction. inhibition, % at 15 µM. AlphaScreen His-mHTT/GST-CaM binding, luminescence. 3.6% of 190,000 active. P42858;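 note: 0% = both proteins with DMSO and 100% = one protein alone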
Target sequence (P42858 whole entry, looked up, stated change not applied): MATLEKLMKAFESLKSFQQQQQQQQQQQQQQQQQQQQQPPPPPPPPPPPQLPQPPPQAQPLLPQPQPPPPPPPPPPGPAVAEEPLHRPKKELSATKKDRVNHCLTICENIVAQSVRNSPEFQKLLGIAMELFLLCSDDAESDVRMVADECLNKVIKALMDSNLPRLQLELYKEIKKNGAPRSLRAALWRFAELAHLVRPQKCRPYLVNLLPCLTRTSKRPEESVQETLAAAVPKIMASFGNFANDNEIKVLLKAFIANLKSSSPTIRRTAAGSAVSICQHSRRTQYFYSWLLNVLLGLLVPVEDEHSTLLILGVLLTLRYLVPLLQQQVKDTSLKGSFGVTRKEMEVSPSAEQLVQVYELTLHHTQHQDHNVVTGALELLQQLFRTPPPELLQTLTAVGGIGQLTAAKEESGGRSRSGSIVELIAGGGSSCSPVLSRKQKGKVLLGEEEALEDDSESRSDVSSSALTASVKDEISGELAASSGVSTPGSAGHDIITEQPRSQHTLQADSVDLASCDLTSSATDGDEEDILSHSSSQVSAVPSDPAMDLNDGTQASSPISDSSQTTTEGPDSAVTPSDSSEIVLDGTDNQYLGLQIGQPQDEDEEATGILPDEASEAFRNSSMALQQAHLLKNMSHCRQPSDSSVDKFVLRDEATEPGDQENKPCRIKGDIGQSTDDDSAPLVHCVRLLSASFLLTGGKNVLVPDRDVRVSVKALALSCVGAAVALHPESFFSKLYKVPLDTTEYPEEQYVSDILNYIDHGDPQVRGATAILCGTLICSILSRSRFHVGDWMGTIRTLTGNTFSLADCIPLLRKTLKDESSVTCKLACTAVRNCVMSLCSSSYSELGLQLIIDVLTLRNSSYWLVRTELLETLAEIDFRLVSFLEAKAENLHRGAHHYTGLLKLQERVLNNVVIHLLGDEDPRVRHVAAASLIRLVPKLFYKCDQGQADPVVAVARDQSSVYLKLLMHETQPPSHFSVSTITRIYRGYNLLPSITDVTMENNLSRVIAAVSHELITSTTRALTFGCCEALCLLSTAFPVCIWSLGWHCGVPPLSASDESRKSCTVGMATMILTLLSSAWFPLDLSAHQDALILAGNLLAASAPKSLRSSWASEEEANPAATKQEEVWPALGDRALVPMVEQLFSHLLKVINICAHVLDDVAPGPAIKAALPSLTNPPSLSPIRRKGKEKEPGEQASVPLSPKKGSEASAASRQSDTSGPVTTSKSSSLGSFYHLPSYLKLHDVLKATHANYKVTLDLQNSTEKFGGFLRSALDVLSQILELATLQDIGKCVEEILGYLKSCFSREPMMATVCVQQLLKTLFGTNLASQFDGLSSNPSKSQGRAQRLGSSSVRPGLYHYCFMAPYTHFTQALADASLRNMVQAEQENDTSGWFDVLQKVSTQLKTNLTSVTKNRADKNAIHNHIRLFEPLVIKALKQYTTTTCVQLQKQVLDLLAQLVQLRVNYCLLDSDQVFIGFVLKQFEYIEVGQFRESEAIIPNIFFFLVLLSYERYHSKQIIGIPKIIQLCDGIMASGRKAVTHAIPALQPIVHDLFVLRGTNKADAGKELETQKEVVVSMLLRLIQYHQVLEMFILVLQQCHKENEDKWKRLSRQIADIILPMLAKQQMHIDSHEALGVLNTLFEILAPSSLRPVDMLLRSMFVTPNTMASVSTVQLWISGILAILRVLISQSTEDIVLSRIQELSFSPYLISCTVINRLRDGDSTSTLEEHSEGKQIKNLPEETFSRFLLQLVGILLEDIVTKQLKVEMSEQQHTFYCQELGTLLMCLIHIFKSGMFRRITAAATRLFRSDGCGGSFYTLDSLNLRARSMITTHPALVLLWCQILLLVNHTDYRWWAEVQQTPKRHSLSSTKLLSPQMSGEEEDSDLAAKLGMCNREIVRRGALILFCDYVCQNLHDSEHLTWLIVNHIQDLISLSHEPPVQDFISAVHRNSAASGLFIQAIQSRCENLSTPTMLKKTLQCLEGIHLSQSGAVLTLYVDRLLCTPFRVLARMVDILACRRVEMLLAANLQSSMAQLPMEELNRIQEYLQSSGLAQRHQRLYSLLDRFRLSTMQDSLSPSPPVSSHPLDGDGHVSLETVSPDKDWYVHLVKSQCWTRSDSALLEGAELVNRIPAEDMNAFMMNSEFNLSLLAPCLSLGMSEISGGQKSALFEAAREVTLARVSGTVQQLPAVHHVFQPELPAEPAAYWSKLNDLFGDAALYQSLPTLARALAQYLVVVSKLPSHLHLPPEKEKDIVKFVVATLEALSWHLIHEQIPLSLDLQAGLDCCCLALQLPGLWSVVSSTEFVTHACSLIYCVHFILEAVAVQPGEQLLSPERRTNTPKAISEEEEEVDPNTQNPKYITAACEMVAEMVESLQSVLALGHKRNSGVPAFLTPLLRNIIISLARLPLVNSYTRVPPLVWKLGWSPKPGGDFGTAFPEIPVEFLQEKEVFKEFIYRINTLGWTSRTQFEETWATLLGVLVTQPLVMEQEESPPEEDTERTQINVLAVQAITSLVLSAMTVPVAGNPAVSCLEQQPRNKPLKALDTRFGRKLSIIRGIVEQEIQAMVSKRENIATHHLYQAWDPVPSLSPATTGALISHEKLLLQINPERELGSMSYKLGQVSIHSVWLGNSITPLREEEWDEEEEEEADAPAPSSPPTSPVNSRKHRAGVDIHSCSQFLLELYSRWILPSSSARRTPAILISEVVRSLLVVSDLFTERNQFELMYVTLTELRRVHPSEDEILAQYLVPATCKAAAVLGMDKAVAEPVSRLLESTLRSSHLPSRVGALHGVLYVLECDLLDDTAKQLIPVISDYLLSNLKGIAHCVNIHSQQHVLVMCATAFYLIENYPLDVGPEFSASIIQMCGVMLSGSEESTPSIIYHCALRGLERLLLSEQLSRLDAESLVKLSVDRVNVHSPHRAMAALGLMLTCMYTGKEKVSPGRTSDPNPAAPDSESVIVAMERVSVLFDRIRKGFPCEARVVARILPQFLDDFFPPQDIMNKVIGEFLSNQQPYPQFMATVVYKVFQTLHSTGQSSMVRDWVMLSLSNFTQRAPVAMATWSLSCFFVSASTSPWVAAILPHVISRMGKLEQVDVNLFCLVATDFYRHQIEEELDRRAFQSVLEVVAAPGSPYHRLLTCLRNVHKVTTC
An asterisk follows results filed as active; ! = not confirmed by another sample. Cut-off read from the data, not from the text of the source: active = inhibition above about 50%; inactive = the rest.

`CC(=O)C1=C(C)NC(SCC(=O)c2ccc(C)cc2)=C(C#N)C1c1sccc1C` (stereo unspecified) gave Pf apPOL inh 4.0 and mHTT CaM bind -59.2.
`Brc1ccc2c(c1)c1cc(Br)cc(Br)c1n2Cc1ccccc1` gave Pf apPOL inh 1.8.
For COc1ccc(CC(=O)Nc2sc(-c3ccccc3)cc2C(N)=O)cc1OC the results were Pf apPOL inh -42.4 and mHTT CaM bind 83.4*.
Screening CC1CCC(C)N(C(=O)c2cc3n(n2)C(C(F)(F)F)CC(c2ccccc2)N3)C1 (stereo unspecified) returned Pf apPOL inh -1.0 and mHTT CaM bind 30.0.
O=C(NCc1[nH]nc2ccccc12)c1ccoc1 was read as Pf apPOL inh -2.9 and mHTT CaM bind 0.9.
For C=CCNC(=O)c1cc2n(n1)CCCN(Cc1ccc(Cl)cc1)C2=O the results were Pf apPOL inh -6.7 and mHTT CaM bind -1.7.
O=C(c1cc(-c2cccs2)[nH]n1)N1CCCN(C2CCN(Cc3ccccc3)C2=O)CC1 (stereo unspecified) was read as Pf apPOL inh -6.4 and mHTT CaM bind 10.6.
Cc1cc(F)ccc1NC(=O)Cn1ccc2sccc2c1=O was read as Pf apPOL inh 0.6 and mHTT CaM bind 2.0.
For COc1ccccc1NC(=O)CSc1nnc(NC(=O)c2ccc(C)cc2)s1 the results were Pf apPOL inh -5.9 and mHTT CaM bind -0.6.
`CC12CCC3C(CCC4CCCCC43C)C1CCC2N` (stereo unspecified) gave Pf apPOL inh -1.2 and mHTT CaM bind 100.0*.
For COc1ccc(S(=O)(=O)Oc2ccc3c(c2)OC(=Cc2ccccc2OC)C3=O)cc1 the results were Pf apPOL inh -7.7 and mHTT CaM bind -6.1.
Screening O=C(Cn1ccc2c(=O)[nH]ccc21)Nc1cccc(Cl)c1 returned Pf apPOL inh 78.6* and mHTT CaM bind 21.1.
`COc1ccc(N=c2scc(-c3ccc(Br)cc3)n2CCO)cc1` gave Pf apPOL inh 4.8 and mHTT CaM bind 59.0*.
O=[N+]([O-])c1cc2c(cc1C=Nc1ccc(I)cc1)OCO2 was read as Pf apPOL inh -1.8 and mHTT CaM bind 64.0*.
For O=[N+]([O-])c1cc(O)c2ncccc2c1 the results were Pf apPOL inh -185.5 and mHTT CaM bind 100.3*.
Screening Cc1ccccc1CNC(=O)C1CCN(c2nnc(-c3ccccc3)o2)CC1 returned Pf apPOL inh -0.6 and mHTT CaM bind 8.0.
O=C(CSc1n[nH]c(-c2ccncc2)n1)c1ccc(F)cc1 was read as Pf apPOL inh 0.8 and mHTT CaM bind 9.0.
`c1ccc(Cn2cnnc2C2CCCN(Cc3ccncc3)C2)cc1` (stereo unspecified) gave Pf apPOL inh -5.3 and mHTT CaM bind -3.6.
Screening Cc1ccc(C2CC(C(F)(F)F)n3nc(C(=O)NCCc4ccccc4)cc3N2)cc1 (stereo unspecified) returned Pf apPOL inh 5.4 and mHTT CaM bind 39.0.
O=C(Nc1nc2c(s1)CN(S(=O)(=O)C=Cc1ccccc1)CC2)c1cnccn1 was read as Pf apPOL inh 24.4 and mHTT CaM bind 71.0*.
COc1ccccc1OCC(=O)Nc1ccc(Nc2ccccc2)cc1 was read as Pf apPOL inh -1.6 and mHTT CaM bind 61.1*.
Screening COc1cc2c(cc1OC)C(NNC(N)=O)=NC(C)(C)C2 returned Pf apPOL inh 0.8 and mHTT CaM bind -8.0.
O=C(CN1C(=O)C(c2ccc(Cl)cc2)=NC12CCCCC2)Nc1cccc(F)c1 was read as Pf apPOL inh -5.9 and mHTT CaM bind 75.6*.
Cc1cc(I)c2c(c1)C1C=CCC1C(C(=O)O)N2 (stereo unspecified) was read as Pf apPOL inh -3.0 and mHTT CaM bind 80.9*.
Cc1ccc(-n2c(O)c(C=C3C=CC=N3)c(=O)[nH]c2=O)cc1 was read as Pf apPOL inh -0.3 and mHTT CaM bind 12.0.
For CC(C)C1C(=O)N(Cc2cn(CCC3OCCCO3)nn2)CCS(=O)(=O)N1Cc1ccc(-c2cccc(CO)c2)cc1 (stereo unspecified) the results were Pf apPOL inh -7.3 and mHTT CaM bind 45.5.
Cc1onc(-c2c(F)cccc2Cl)c1C(=O)Nc1sc(C)c(-c2ccccc2)c1C(N)=O was read as Pf apPOL inh -2.0 and mHTT CaM bind 8.4.
`COc1ccc([C@H]2C[C@@H](n3cc(-c4ccc(F)cc4)nn3)[C@H](O)CN2CC2CCCCC2)cc1` gave Pf apPOL inh -2.8 and mHTT CaM bind -7.1.
CC1=NN(c2ccccc2)C(=O)/C1=C/c1ccc(N)cc1 was read as Pf apPOL inh -4.7 and mHTT CaM bind 57.0*.
For COc1ccc(C(=O)N2CCN(C(C)c3ccccc3)CC2)c(OC)c1 (stereo unspecified) the results were Pf apPOL inh -0.8 and mHTT CaM bind 19.7.
Screening CCN1C(=O)/C(=C\c2nc3ccccc3c(=O)n2-c2ccccc2[N+](=O)[O-])c2ccccc21 returned Pf apPOL inh -1.5 and mHTT CaM bind 56.0*.
For COc1ccc(CCNC(=O)C2CCCN(C(=O)c3ccccc3Cl)C2)cc1OC (stereo unspecified) the results were Pf apPOL inh -15.3 and mHTT CaM bind 26.4.
CC(C)CN1CCN(C(=O)c2cc3cn(C(C)C)cc3s2)CC1 was read as Pf apPOL inh -7.8 and mHTT CaM bind 15.1.
CC(=O)N1CCc2ccccc2C1C(=O)NC1CC1 (stereo unspecified) was read as Pf apPOL inh -0.9 and mHTT CaM bind -5.4.
Screening C#CC(C)(CC)NC(=O)c1cc2cccc(OC)c2oc1=O (stereo unspecified) returned Pf apPOL inh -5.4 and mHTT CaM bind 0.0.
Cc1ccc(CNC(=O)C2CCN(c3nccnc3Oc3ccccc3)CC2)cc1 was read as Pf apPOL inh -1.1 and mHTT CaM bind -2.0.
CC1=C(C(=O)Nc2cccc(C(F)(F)F)c2)C(c2cccc([N+](=O)[O-])c2)C2=C(CCCC2=O)N1 (stereo unspecified) was read as Pf apPOL inh -6.6 and mHTT CaM bind 52.0*.
`CN1OCC(S(=O)(=O)NCc2cccc(C(F)(F)F)c2)C1c1cccc(F)c1` (stereo unspecified) gave Pf apPOL inh -2.0 and mHTT CaM bind -16.8.
Cc1ccc(CNC(=O)C2CCCN(c3nccnc3Oc3ccccc3)C2)cc1C (stereo unspecified) was read as Pf apPOL inh -8.5 and mHTT CaM bind -2.9.
Screening CCn1c(-c2cc(NC(=O)C3CC3)n[nH]2)cc2ccc(OC)cc21 returned Pf apPOL inh -3.7 and mHTT CaM bind 26.6.
For CCN(CC)c1ccc(NC(=O)c2cnccn2)cc1 the results were Pf apPOL inh 1.6 and mHTT CaM bind 59.6*.
For COc1ccccc1C1CC(c2ccc(Br)cc2)=NN1C(=O)CCC(=O)O (stereo unspecified) the results were Pf apPOL inh -0.9 and mHTT CaM bind 10.0.
`Oc1cccc(CN2CCCn3cccc3C2c2ccc(F)cc2)c1O` (stereo unspecified) gave Pf apPOL inh 2.5 and mHTT CaM bind 98.3*.
For O=C(Cn1[nH]c2c(cnc3ccc(F)cc32)c1=O)Nc1ccc(Br)cc1 the results were Pf apPOL inh -0.5 and mHTT CaM bind 64.1*.
`CCOC(=O)c1oc2c(CN3CCN(C)CC3)c(O)ccc2c(=O)c1-c1ccc(OC)cc1` gave Pf apPOL inh -1.3 and mHTT CaM bind 2.8.
Screening Cc1nc2c(C(=O)NCc3ccccc3)c[nH]n2c(=O)c1Cl returned Pf apPOL inh 73.2* and mHTT CaM bind 46.0.

Assay outcomes deposited in PubChem BioAssay by University of Kansas High Throughput Screening Laboratory.
